In ChEMBL document CHEMBL1961873, “Compounds: GSK PKIS; Assays: Nanosyn kinase panel” (2012) one finds inhibition data, which are given here for 4 compounds.

Test [1] concerns the target Tyrosine-protein kinase SYK (Homo sapiens) (UniProt P43405). Conditions: at 1 µM.
For test [2], the target named is T1, Tyrosine-protein kinase Tec (Homo sapiens) (UniProt P42680).
T1 sequence (whole entry): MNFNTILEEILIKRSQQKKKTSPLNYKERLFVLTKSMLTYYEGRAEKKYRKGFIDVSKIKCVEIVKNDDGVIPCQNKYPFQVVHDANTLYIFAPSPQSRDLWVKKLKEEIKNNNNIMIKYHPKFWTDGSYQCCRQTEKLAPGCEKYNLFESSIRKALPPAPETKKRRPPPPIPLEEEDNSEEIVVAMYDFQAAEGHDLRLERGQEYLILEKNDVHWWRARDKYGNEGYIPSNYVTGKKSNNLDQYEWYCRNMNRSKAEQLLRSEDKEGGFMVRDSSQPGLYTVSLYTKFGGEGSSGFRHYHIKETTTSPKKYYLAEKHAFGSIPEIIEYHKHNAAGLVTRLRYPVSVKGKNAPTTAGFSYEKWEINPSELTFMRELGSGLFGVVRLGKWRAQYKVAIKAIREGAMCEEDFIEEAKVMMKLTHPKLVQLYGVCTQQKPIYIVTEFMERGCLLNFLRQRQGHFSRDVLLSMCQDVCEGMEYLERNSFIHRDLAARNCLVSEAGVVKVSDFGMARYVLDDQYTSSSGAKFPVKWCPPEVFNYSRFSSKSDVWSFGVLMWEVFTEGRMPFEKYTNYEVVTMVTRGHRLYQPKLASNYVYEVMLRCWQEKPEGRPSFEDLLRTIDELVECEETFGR
Conditions: at 0.1 µM.

Test [3] has as its target T1, Tyrosine-protein kinase Tec (Homo sapiens). The conditions noted are these: at 1 µM.
For test [4], the target named is Angiopoietin-1 receptor (Homo sapiens) (UniProt Q02763). Conditions: at 0.1 µM.
Test [5] has the same target. The conditions noted are these: at 1 µM.
Test [6] addresses T2, Non-receptor tyrosine-protein kinase TNK1 (Homo sapiens) (UniProt Q13470).
T2 sequence (whole entry): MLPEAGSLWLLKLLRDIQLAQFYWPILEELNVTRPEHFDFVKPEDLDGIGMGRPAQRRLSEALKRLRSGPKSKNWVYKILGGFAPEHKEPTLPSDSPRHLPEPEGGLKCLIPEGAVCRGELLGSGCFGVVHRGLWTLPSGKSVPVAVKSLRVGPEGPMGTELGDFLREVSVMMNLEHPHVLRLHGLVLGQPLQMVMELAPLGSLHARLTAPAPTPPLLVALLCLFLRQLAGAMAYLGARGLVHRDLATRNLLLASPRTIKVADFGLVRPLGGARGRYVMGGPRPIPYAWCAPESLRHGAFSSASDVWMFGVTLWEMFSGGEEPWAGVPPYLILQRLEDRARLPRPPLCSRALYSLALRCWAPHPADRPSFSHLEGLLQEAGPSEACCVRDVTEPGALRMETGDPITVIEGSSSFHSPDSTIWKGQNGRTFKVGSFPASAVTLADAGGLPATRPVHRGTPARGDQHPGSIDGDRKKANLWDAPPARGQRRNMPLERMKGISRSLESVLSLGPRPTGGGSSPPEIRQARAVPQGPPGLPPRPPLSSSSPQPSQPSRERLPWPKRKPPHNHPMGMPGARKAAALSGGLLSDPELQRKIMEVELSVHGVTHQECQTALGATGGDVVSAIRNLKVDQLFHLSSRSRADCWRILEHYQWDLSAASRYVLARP
Conditions: at 0.1 µM.

Test [7] concerns the target T2, Non-receptor tyrosine-protein kinase TNK1 (Homo sapiens). Conditions: at 1 µM.
Test [8] deals with Activated CDC42 kinase 1 (Homo sapiens) (UniProt Q07912). Conditions: at 0.1 µM.
The target is the same in test [9]. The conditions noted are these: at 1 µM.
Test [10] has as its target High affinity nerve growth factor receptor (Homo sapiens) (UniProt P04629). Conditions: at 0.1 µM.
Test [11] shares this target. The conditions noted are these: at 1 µM.
Test [12] deals with BDNF/NT-3 growth factors receptor (Homo sapiens) (UniProt Q16620). Conditions: at 0.1 µM.
The target is the same in test [13]. The conditions noted are these: at 1 µM.
The target of test [14] is NT-3 growth factor receptor (Homo sapiens) (UniProt Q16288). The conditions noted are these: at 0.1 µM.
Test [15] has the same target. Conditions: at 1 µM.
Test [16] addresses T3, Tyrosine-protein kinase TXK (Homo sapiens) (UniProt P42681).
T3 sequence (whole entry): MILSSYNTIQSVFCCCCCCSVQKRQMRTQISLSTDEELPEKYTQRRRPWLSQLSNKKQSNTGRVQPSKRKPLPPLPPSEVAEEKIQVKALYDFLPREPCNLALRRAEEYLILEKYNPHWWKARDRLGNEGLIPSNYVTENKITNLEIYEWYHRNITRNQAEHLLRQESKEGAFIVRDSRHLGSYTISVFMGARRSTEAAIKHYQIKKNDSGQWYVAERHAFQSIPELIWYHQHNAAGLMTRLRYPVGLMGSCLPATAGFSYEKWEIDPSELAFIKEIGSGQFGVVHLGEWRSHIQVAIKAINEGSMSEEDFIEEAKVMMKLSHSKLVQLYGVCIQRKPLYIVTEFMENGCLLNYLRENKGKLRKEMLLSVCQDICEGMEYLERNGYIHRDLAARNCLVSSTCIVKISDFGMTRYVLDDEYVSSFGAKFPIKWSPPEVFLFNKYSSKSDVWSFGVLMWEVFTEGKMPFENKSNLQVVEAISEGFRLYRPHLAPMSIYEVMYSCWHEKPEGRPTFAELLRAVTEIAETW
The conditions noted are these: at 0.1 µM.

For test [17], the target named is T3, Tyrosine-protein kinase TXK (Homo sapiens). Conditions: at 1 µM.
Test [18] has as its target Non-receptor tyrosine-protein kinase TYK2 (Homo sapiens) (UniProt P29597). Conditions: at 0.1 µM.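 Further: each value is a mean of the inhibition readings.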
The target of test [19] is T4, Dual specificity protein kinase TTK (Homo sapiens) (UniProt P33981).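 Further: reported figures are mean TTK inhibition at 1 µM.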
T4 sequence (whole entry): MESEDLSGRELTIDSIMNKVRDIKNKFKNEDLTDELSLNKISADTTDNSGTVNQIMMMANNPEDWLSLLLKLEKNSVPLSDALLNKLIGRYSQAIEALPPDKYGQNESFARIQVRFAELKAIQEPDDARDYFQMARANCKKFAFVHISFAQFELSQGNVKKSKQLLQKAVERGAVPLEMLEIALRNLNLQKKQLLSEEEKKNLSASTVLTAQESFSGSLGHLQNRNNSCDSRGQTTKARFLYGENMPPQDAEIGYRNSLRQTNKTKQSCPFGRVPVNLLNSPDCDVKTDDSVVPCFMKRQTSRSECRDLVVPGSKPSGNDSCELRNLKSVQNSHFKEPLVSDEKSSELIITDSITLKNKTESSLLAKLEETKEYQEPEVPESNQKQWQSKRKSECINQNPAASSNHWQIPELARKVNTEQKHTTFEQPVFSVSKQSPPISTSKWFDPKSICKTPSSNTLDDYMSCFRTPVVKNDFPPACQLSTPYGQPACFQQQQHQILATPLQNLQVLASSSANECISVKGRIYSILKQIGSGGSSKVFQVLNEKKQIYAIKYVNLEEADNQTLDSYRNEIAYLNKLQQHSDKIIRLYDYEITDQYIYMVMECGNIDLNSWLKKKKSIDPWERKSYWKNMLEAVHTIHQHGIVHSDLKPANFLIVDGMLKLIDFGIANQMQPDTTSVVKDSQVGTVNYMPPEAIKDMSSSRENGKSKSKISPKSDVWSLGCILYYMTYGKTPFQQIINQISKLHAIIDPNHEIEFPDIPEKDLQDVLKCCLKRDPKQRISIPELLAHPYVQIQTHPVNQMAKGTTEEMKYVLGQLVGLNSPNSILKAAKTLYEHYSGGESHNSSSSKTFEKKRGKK
The conditions noted are these: at 1 µM.

For test [20], the target named is T5, Aurora kinase A (Homo sapiens) (UniProt O14965).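 Further: each reported value is a mean percent inhibition of Aurora-A.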
T5 sequence (whole entry): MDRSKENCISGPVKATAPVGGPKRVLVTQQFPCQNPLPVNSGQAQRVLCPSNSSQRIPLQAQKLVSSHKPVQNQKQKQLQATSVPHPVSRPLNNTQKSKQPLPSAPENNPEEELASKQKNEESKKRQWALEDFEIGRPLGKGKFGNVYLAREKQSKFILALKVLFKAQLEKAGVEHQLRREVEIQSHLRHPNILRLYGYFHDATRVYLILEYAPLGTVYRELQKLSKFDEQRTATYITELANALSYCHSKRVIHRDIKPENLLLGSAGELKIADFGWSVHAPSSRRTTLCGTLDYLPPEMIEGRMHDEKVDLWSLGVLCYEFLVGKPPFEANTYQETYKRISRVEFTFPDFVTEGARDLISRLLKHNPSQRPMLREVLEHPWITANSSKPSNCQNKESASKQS
The conditions noted are these: at 0.1 µM.

Sequence of NT-3 growth factor receptor (Homo sapiens) (Q16288 32-839 limits assumed): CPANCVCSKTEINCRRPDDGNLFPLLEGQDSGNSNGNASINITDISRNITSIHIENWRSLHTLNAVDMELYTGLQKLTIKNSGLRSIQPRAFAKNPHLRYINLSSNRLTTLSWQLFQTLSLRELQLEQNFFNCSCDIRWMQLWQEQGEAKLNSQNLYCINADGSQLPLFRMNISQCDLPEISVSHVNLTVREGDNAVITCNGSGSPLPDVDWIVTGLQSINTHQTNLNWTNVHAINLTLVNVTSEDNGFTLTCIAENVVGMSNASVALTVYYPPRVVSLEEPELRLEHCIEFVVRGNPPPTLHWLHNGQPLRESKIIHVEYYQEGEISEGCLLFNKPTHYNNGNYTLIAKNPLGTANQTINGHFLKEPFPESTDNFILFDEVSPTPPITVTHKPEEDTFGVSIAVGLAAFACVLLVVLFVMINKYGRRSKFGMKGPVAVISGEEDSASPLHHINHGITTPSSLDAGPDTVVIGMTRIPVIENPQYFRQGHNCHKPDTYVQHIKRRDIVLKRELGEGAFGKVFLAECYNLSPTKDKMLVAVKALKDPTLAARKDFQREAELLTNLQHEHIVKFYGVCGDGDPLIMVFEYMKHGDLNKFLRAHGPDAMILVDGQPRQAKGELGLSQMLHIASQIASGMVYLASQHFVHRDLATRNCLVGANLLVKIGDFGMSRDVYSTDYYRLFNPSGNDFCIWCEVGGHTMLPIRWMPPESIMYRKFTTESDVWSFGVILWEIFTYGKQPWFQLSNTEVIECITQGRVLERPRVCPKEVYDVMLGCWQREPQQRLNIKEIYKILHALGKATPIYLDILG
Sequence of High affinity nerve growth factor receptor (Homo sapiens) (P04629 33-796 limits assumed): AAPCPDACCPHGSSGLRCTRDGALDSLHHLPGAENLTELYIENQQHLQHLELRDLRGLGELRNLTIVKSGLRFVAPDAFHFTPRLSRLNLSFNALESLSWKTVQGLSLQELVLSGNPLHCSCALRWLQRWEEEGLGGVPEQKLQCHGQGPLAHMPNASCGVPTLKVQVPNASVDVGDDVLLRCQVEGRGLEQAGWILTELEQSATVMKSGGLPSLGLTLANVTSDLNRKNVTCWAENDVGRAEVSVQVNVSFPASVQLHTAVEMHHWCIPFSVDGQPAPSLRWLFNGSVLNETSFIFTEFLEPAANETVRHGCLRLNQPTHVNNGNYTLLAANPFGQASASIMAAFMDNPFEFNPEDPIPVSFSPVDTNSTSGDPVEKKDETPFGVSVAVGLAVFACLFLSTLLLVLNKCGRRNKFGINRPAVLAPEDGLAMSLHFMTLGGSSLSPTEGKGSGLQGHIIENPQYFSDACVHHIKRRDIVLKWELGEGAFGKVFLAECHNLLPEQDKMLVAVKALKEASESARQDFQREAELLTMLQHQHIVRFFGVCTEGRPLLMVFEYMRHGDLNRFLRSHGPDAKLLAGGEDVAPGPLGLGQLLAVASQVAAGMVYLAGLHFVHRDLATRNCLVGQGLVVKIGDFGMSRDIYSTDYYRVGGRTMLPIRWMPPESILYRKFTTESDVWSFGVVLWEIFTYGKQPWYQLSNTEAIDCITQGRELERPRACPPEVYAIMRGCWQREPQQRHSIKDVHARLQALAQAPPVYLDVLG
Sequence of Activated CDC42 kinase 1 (Homo sapiens) (Q07912 whole entry, looked up): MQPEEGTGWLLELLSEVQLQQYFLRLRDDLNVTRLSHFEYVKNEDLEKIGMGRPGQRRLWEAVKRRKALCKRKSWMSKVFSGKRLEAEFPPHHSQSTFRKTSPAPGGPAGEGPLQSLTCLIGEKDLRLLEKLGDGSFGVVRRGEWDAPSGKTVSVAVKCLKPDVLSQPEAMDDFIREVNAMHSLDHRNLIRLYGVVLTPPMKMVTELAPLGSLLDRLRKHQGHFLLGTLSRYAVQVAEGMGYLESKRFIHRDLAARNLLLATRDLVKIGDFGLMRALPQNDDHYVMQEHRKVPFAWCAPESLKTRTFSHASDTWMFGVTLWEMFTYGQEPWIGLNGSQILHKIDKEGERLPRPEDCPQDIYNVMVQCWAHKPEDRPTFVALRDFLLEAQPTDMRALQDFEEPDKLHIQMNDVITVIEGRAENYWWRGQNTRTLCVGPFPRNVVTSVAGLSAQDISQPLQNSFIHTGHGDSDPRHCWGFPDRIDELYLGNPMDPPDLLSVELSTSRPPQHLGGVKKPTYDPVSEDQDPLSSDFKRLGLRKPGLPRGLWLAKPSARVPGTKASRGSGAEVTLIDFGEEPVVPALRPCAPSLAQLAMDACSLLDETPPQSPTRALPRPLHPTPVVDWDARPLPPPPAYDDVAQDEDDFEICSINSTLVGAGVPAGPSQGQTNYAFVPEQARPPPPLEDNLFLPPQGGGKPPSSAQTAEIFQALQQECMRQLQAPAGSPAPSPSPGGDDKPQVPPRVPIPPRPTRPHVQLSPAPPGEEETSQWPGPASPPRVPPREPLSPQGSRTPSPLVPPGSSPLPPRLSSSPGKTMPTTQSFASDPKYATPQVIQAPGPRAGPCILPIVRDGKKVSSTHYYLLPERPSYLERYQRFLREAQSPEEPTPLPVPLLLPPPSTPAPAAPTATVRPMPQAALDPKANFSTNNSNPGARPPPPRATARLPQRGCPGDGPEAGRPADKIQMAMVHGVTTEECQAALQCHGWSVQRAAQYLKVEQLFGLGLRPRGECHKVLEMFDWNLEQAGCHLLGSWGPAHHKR
Sequence of Angiopoietin-1 receptor (Homo sapiens) (Q02763 whole entry): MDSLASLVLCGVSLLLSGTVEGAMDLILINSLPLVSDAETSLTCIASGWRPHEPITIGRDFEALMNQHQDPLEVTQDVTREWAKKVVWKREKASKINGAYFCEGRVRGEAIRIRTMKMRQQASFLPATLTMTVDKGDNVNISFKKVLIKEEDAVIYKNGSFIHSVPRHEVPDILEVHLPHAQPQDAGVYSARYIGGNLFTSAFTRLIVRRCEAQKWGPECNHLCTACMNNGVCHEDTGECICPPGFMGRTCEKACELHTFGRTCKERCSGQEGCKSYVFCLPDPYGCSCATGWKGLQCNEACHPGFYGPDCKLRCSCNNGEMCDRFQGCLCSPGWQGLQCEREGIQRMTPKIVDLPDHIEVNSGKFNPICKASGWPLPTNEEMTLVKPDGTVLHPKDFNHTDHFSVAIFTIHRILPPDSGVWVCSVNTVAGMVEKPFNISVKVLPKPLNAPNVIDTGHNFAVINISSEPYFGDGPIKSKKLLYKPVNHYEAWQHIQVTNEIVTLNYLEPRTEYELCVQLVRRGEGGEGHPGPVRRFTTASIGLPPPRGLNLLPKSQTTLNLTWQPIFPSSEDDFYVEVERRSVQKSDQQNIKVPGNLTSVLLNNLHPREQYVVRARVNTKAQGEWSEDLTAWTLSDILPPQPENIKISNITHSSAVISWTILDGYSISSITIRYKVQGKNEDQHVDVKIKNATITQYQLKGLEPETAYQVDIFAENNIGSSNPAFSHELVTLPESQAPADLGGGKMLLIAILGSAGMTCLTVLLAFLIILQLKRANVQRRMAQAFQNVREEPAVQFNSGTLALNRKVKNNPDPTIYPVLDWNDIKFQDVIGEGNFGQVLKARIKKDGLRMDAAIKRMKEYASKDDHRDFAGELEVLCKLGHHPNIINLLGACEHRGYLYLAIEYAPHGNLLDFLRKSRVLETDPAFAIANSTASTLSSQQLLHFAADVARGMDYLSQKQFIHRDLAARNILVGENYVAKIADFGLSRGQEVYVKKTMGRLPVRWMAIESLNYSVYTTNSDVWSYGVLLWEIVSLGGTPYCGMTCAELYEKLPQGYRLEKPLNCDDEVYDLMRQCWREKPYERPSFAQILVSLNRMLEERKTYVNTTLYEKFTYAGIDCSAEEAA
Sequence of Non-receptor tyrosine-protein kinase TYK2 (Homo sapiens) (P29597 whole entry): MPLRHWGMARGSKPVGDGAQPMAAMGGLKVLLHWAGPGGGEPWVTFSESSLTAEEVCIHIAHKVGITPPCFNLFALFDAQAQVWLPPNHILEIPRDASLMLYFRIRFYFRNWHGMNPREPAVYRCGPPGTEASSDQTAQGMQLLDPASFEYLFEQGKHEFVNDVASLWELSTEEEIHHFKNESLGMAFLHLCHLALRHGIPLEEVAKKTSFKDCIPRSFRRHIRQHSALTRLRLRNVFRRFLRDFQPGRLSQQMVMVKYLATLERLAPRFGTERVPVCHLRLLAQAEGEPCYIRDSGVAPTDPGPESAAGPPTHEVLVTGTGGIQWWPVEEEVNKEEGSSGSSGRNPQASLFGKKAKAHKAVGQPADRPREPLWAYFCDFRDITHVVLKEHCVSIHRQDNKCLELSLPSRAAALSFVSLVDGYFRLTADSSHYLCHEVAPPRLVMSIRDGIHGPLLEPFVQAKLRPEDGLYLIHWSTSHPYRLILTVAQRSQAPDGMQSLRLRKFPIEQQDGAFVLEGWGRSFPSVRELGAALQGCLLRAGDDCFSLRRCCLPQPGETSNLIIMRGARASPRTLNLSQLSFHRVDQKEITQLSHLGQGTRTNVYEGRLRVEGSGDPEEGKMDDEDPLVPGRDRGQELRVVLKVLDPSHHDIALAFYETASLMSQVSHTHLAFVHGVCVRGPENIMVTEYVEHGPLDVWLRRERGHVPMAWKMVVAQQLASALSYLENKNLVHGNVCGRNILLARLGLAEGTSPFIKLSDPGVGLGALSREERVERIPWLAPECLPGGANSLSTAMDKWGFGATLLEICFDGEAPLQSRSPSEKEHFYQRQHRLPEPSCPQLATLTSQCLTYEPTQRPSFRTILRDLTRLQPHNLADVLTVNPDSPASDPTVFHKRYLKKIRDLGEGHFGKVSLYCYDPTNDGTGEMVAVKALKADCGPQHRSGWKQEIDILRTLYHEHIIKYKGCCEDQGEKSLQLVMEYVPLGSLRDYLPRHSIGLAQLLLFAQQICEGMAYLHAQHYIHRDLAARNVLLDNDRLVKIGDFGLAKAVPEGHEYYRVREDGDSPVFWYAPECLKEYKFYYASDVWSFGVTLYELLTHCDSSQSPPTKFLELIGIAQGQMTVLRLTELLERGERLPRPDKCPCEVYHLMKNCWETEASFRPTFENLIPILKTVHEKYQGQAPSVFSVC

For the compound `COc1ccc(-c2ccc3c(NC(=O)C4CC4)n[nH]c3n2)cc1`, the inhibition is -2.02% in test [1]; 0.87% in test [2]; 2.47% in [3]; 2.75% in test [4]; 5.88% in test [5]; 1.34% in test [6]. For the same compound, the inhibition is 12% in [7]; 0.32% in [8]; 1.42% in test [9]; -0.67% in test [10]; 2.48% in test [11]; 1.11% in test [12]. Moreover, the inhibition was 5.12% in [13]; -0.49% in test [14]; 5.04% in [15]; 2.08% in test [16]; 2.53% in [17]; 0.27% in [18]. The results for the inhibition in [19] and in [20] were 8.48% and 1.67%, respectively.
Take `CCC(=O)Nc1ccc(C)c(-c2ccc(C(=O)NCC3CC3)cc2)c1`: the inhibition was 0.67% in [1]; 3.13% in test [2]; 2.28% in test [3]; 4.73% in test [4]; 6.22% in [5]; -0.12% in [6]. Further, the inhibition came to 6.35% in [7]; 0.66% in test [8]; 1.34% in [9]; 2% in test [10]; 4.19% in [11]; 2.75% in test [12]. For the same compound, the inhibition is 2.88% in [13]; 2.19% in [14]; 2.2% in test [15]; 2.71% in test [16]; 1.4% in test [17]; -2.17% in test [18]. Further, the inhibition was 8.22% in test [19] and 1.72% in test [20].
For `c1ccc(-c2n[nH]cc2-c2ccnc(-c3ccc(OCCN4CCOCC4)cc3)c2)nc1`, the inhibition was -0.16% in [1]; 3.84% in test [2]; 4.59% in [3]; 4.66% in test [4]; 7.13% in test [5]; 0.24% in [6]. Besides, the inhibition is -5.31% in [7]; 5.48% in [8]; 5.14% in [9]; -3.86% in [10]; -0.7% in test [11]; 0.05% in test [12]. The inhibition turned out to be 0.41% in test [13]; 1.29% in [14]; 3.05% in test [15]; 5.88% in [16]; 6.57% in test [17]; 4.24% in test [18]. Further, the inhibition in test [19] came out at 0.86%; in test [20], 0.43%.
As for `O=C1NC(=O)C(c2cccc(Cl)c2)=C1Nc1ccc(Cl)c(C(=O)O)c1`, the inhibition in [1] was -0.32%; in test [2], 3.38%; in [3] it was 2.84%; in test [4] it was 1.75%; in [5] it was 4.22%; in [6] it was 0.16%. Also, the inhibition in test [7] is 11%; in [8] it was 0.78%; in [9], 0.5%; in test [10], 0.94%; in test [11] it was -0.54%; in test [12], 0.88%. Besides, the inhibition in test [13] is 1.89%; in test [14], 1.02%; in [15], 2.72%; in test [16], 2.81%; in test [17] it was 2.53%; in test [18] it was -0.74%. The inhibition in test [19] was found to be 9.31%; in [20], 2.92%.
